Measurements taken from PubChem BioAssay (NCI).
About 83,000 compounds went through this panel and 20% of them were active in at least one assay; those are over-represented in the sample as a whole.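 Treatment: one concentration, 48 hours, 96-well format. Scoring: percent growth, with anything below 10 considered active.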 The source made the active and inactive calls.

test system: SF-295 CNS; assay: NCI-60 one-dose screen, 48 h (100 = growth as untreated, 0 = no growth, -100 = all killed); settings: 10 µM

| Structure (SMILES) | growth |
| --- | --- |
| COc1cc2cc(C(=O)N3C[C@@H](CCl)c4c3cc(OC(=O)N3CCN(C)[C@@H]5CSSC[C@H]53)c3ccccc43)[nH]c2c(OC)c1OC | -43.2% (active) |
| CC1=C(CCC=O)C2=C(C)C3(CC3)[C@@](C)(O)C(=O)C2=C1 | -64.3% (active) |
| COC(=O)C[C@](O)(CCC(C)C)C(=O)O[C@@H]1C(OC)=C[C@]23CCCN2CCc2cc4c(cc2[C@H]13)OCO4 | -35.5% (active) |
| O=C(/C=C/c1ccc(Cl)cc1)c1nc2ccccc2n1Cc1ccc(F)cc1 | 50.7% (inactive) |
| CC[C@]12C=CCN3CC[C@@]4(c5ccc(OC)cc5N(C)[C@H]4[C@@](O)(C(=O)OC)[C@@H]1OC(=O)CCC[P+](C1CCCCC1)(C1CCCCC1)C1CCCCC1)[C@@H]32 | -13.5% (active) |
| CC1=C2C(=C[C@@](C)(COP(=O)(Oc3ccccc3)Oc3ccccc3)[C@@H]2O)C(=O)[C@@](C)(O)C12CC2 | -59% (active) |
| CC(=O)Oc1ccccc1C(=O)NC([Se])=NC1CCCCC1 | -8.45% (active) |
| CCOP(=O)(CC(F)(F)C(F)(F)F)OCC | 97.7% (inactive) |
| CC(C)C[C@H](NC(=O)CNC(=O)C[C@H]1O[C@@H]2OC3(C)CC[C@H]4[C@H](C)CC[C@@H]([C@H]1C)[C@@]24OO3)B(O)O | -63.6% (active) |
| C[C@H]1[C@@H](Oc2ccc(-c3cn(-c4ccnc5cc(Cl)ccc45)nn3)cc2)O[C@@H]2OC3(C)CC[C@H]4[C@H](C)CC[C@@H]1[C@@]24OO3 | 37.6% (inactive) |
| C[C@H]1[C@H](OC(=O)CCC(=O)N(CCCc2cn(-c3ccc([N+](=O)[O-])cc3)nn2)CCNc2ccnc3cc(Cl)ccc23)O[C@@H]2OC3(C)CC[C@H]4[C@H](C)CC[C@@H]1[C@@]24OO3 | 46.1% (inactive) |
